Assay results: PubChem BioAssay (NCATS)
Inconclusive results are not listed. A call without a number means that no potency is given here. Activity calls are given as the source filed them. The call rests on the fitted dose curve; in most records, active means well fitted inhibition curve with a large enough effect; inconclusive means small, poorly fitted or top-dose-only effect; inactive means flat fitted curve, though single readings scatter.

Legend:
Assay in all cases: qHTS profiling for inhibitors of Plasmodium falciparum proliferation (AID 504749); further: nearly all actives have a fitted effect of over 60% in size
Conditions in all cases: P. falciparum in erythrocytes, SYBR Green DNA, 72 h; series mostly up to 28.7 µM
[1] = system: CP238
In short: (§1)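 P. falciparum-infected erythrocytes (0.3% parasitemia, 2.5% hematocrit) incubated with compound 72 h at 37 C, 5% CO2. Parasite DNA detected by SYBR Green after lysis, overnight at room temperature; normalised to 0.29 uM artemisinin and DMSO.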

[2] = system: CP247
In short: as §1

[3] = system: CP250
In short: as §1

[4] = system: CP252
In short: as §1

[5] = system: CP256
In short: as §1

[6] = system: CP260
In short: as §1

[7] = system: CP262
In short: as §1

[8] = system: CP265
In short: as §1

[9] = system: CP266
In short: as §1

[10] = system: CP268
In short: as §1

[11] = system: CP269
In short: as §1

[12] = system: CP286
In short: as §1

[13] = system: CP291
In short: as §1

[14] = system: CP297
In short: as §1

[15] = system: CP305
In short: as §1

[16] = system: CP315
In short: as §1

[17] = system: CP325
In short: as §1

[18] = system: CP329
In short: as §1

[19] = system: CP335
In short: as §1

[20] = system: DFO2036
In short: as §1
Potency means the concentration at half of the fitted maximal effect.

SMILES	Potency [1]	Potency [2]	Potency [3]	Potency [4]	Potency [5]	Potency [6]	Potency [7]	Potency [8]	Potency [9]	Potency [10]	Potency [11]	Potency [12]	Potency [13]	Potency [14]	Potency [15]	Potency [16]	Potency [17]	Potency [18]	Potency [19]	Potency [20]
COc1ccc(-c2ccc3cc(C(=O)O)ccc3c2)cc1C12CC3CC(CC(C3)C1)C2	inactive	inactive	inactive	inactive	inactive	inactive	inactive	inactive	inactive	inactive	inactive	inactive	inactive	inactive	inactive	inactive	inactive	inactive	inactive	inactive
Cc1nnc(NS(=O)(=O)c2ccc(N)cc2)s1	inactive	inactive	inactive	inactive	inactive	inactive	inactive	inactive	inactive	inactive	inactive	inactive	inactive	inactive	inactive	inactive	inactive	inactive	inactive	inactive
CCOCC(O)COc1ccc(NC(=O)CC[S+](C)C)cc1 (centres undefined)	inactive	inactive	inactive	inactive	inactive	inactive	inactive	inactive	inactive	inactive	inactive	inactive	inactive	inactive	inactive	inactive	inactive	inactive	inactive	inactive
CN(CCOc1ccc(CC2SC(=O)NC2=O)cc1)c1ccccn1 (centres undefined)	inactive	inactive	inactive	inactive	inactive	inactive	inactive	inactive	inactive	inactive	inactive	inactive	inactive	inactive	inactive	inactive	inactive	inactive	inactive	inactive
CC(C)OC(=O)C(C(=O)OC(C)C)=C1SC=CS1	inactive	inactive	inactive	inactive	inactive	inactive	inactive	inactive	inactive	inactive	inactive	inactive	inactive	inactive	inactive	inactive	inactive	inactive		inactive
NC(=O)N1c2ccccc2CC(=O)c2ccccc21	inactive	inactive	inactive	inactive	inactive	inactive		inactive	inactive	inactive	inactive	inactive		inactive	inactive	inactive	inactive		inactive	inactive
CCc1c2c(nc3ccc(OC(=O)N4CCC(N5CCCCC5)CC4)cc13)-c1cc3c(c(=O)n1C2)COC(=O)[C@]3(O)CC	inactive	inactive	inactive	inactive	inactive	inactive	inactive	inactive		inactive	inactive	inactive	inactive	inactive	inactive	inactive	inactive	inactive	inactive	inactive
COc1nc(N)nc2c1ncn2[C@@H]1O[C@H](CO)[C@@H](O)[C@@H]1O	inactive	inactive	inactive	inactive	inactive	inactive	inactive	inactive	inactive	inactive	inactive	inactive			inactive	inactive	inactive	inactive	inactive	inactive
CNS(=O)(=O)Cc1ccc2[nH]cc(CCN(C)C)c2c1	inactive	inactive	inactive	inactive	inactive	inactive	inactive	inactive	inactive	inactive	inactive	inactive	inactive	inactive	inactive	inactive	inactive	inactive		inactive
COC(=O)Nc1nc2ccc(Sc3ccccc3)cc2[nH]1	inactive	inactive	inactive	inactive	inactive	inactive	inactive	inactive		inactive	inactive	inactive	inactive	inactive	inactive	inactive	inactive	inactive	inactive	inactive
CCOc1cc(N)c(Cl)cc1C(=O)NCC1CN(Cc2ccc(F)cc2)CCO1 (centres undefined)	11.2 µM (active)	7.08 µM (active)	5.62 µM (active)	10 µM (active)	2.82 µM (active)	11.2 µM (active)	6.01 µM (active)	3.16 µM (active)			13.5 µM (active)	3.98 µM (active)	12 µM (active)		10.7 µM (active)			13.5 µM (active)	6.75 µM (active)	
COC(=O)Nc1nc2ccc(C(=O)c3ccccc3)cc2[nH]1	inactive	inactive	inactive	inactive	inactive	inactive	inactive	inactive		inactive		inactive		inactive		inactive		inactive	inactive	inactive
COc1cc2c(Nc3ccc(Br)cc3F)ncnc2cc1OCC1CCN(C)CC1	6.31 µM (active)	1 µM (active)	1.41 µM (active)	1.12 µM (active)	3.16 µM (active)	3.55 µM (active)		3.98 µM (active)	inactive	2.13 µM (active)	5.36 µM (active)	3.98 µM (active)	3.79 µM (active)		2.39 µM (active)	inactive	10.7 µM (active)		4.26 µM (active)	0.794 µM (active)
CC(C)(Sc1cc(C(C)(C)C)c(O)c(C(C)(C)C)c1)Sc1cc(C(C)(C)C)c(O)c(C(C)(C)C)c1	inactive	inactive	inactive	inactive	inactive	3.55 µM (active)		inactive	inactive	inactive	inactive	3.98 µM (active)	inactive	inactive	inactive		inactive	inactive	3.61 µM (active)	inactive
O=c1cc(O)c(Cl)c[nH]1	inactive	inactive	inactive	inactive	inactive	inactive	inactive	inactive		inactive	inactive	inactive	inactive	inactive	inactive	inactive	inactive	inactive	inactive	inactive
CC(C)(C#N)c1cc(Cn2cncn2)cc(C(C)(C)C#N)c1	inactive	inactive	inactive	inactive	inactive	inactive	inactive	inactive	inactive	inactive	inactive	inactive	inactive	inactive	inactive	inactive	inactive	inactive		inactive
COc1cc(NS(=O)(=O)c2ccc(N)cc2)nc(OC)n1	inactive	inactive	inactive	inactive	inactive	inactive	inactive	inactive		inactive	inactive	inactive	inactive	inactive	inactive	inactive	inactive	inactive	inactive	inactive
Cc1ncc([N+](=O)[O-])n1CCO	inactive	inactive	inactive	inactive	inactive	inactive	inactive	inactive		inactive	inactive	inactive	inactive	inactive	inactive	inactive	inactive	inactive	inactive	inactive
CC(=O)Oc1ccccc1C(=O)Nc1ncc([N+](=O)[O-])s1	inactive	inactive	inactive	inactive	inactive	8.91 µM (active)	inactive	inactive	inactive	inactive	inactive	12.6 µM (active)	inactive	inactive	inactive	inactive	inactive	inactive		inactive
CN(C)CCc1c[nH]c2ccc(CS(=O)(=O)N3CCCC3)cc12	inactive	inactive	inactive	inactive	inactive	inactive	inactive	inactive	inactive	inactive	inactive	inactive	inactive	inactive	inactive	inactive	inactive	inactive		inactive
Cc1noc(NS(=O)(=O)c2ccc(N)cc2)c1C	inactive	inactive	inactive	inactive	inactive	inactive	inactive	inactive			inactive	inactive	inactive	inactive	inactive		inactive	inactive	inactive	inactive
NCCCC(O)(P(=O)(O)O)P(=O)(O)O	inactive	inactive	inactive	inactive	inactive	inactive	inactive	inactive		inactive	inactive	inactive	inactive	inactive	inactive	inactive	inactive	inactive	inactive	inactive
COc1ccc2cc3[n+](cc2c1OC)CCc1cc2c(cc1-3)OCO2	0.891 µM (active)	3.16 µM (active)	1.41 µM (active)	1.12 µM (active)	0.282 µM (active)	0.891 µM (active)	0.757 µM (active)	0.891 µM (active)		1.35 µM (active)	0.953 µM (active)	0.562 µM (active)	1.51 µM (active)	1.35 µM (active)	0.757 µM (active)	1.07 µM (active)	0.953 µM (active)	0.953 µM (active)	0.953 µM (active)	0.891 µM (active)
NC(=O)c1cccnc1	inactive	inactive	inactive	inactive	inactive	inactive	inactive	inactive		inactive	inactive	inactive	inactive	inactive	inactive	inactive	inactive	inactive	inactive	inactive
OC(Cn1cncn1)(Cn1cncn1)c1ccc(F)cc1F	inactive	inactive	inactive	inactive	inactive	inactive	inactive	inactive	inactive	inactive		inactive	inactive	inactive	inactive	inactive	inactive	inactive	inactive	inactive
CC[C@H](C)C(=O)O[C@H]1C[C@@H](C)C=C2C=C[C@H](C)[C@H](CC[C@@H]3C[C@@H](O)CC(=O)O3)[C@H]21	inactive	inactive	inactive	inactive	inactive	inactive	inactive	inactive	inactive	inactive	inactive	inactive	inactive	inactive	inactive	inactive	inactive	inactive		inactive
COc1cnc(NS(=O)(=O)c2ccc(N)cc2)nc1	inactive	inactive	inactive	inactive	inactive	inactive	inactive	inactive		inactive	inactive	inactive	inactive	inactive	inactive	inactive	inactive	inactive	inactive	inactive
CCCc1cc(C(N)=S)ccn1	inactive	inactive	inactive	inactive	inactive	inactive	inactive	inactive	inactive	inactive	inactive	inactive	inactive		inactive	inactive	inactive	inactive	inactive	inactive
